High-throughput results as filed in PubChem.
Most compounds without a hit are left out; they make up all but 6.8% or so of the library.
T cruzi growth-1: T. cruzi proliferation inhibition | AID 624255 | inhibition, % at 8.34 µM | 5.9% of 77,000 active | T. cruzi beta-gal in NIH3T3, GalScreen luminescence, 90 h;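 active means mean inhibition above about 93%, with at least 55% of replicates each passing it, limit read from the data, passing the limit was not always enough; inconclusive means only one of those two conditions holds; inactive means neither condition holds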
C diff HTS: inhibitors of Clostridium difficile growth. Clostridium difficile clinical isolate growth, OD600, 24 h; active compounds read low. growth activity, negative = inhibition, % at 16 µg/mL (by protocol). 0.25% of 86,000 active;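 active means mean growth activity at or below -80% and every replicate also at or below -80%; inconclusive means mean at or below -80% but some replicate above -80%; inactive means mean growth activity above -80%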;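 further: 0% = DMSO wells and -100% = levofloxacin 16 µg/mL wells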
Pf Dd2 inh: P. falciparum Dd2 growth inhibition | SYBR Green, 72 h; active compounds read low | activity change, % at 10 µM | 2.3% of 94,000 active | AID 1159554; in the data active means activity change below about -80%; inconclusive means no clear call, values can overlap the other calls
T cruzi growth-2: blocks T. cruzi growth in NIH3T3 host cells | shares compounds with T cruzi growth-1 | T. cruzi beta-gal in NIH3T3, GalScreen luminescence, 90 h | inhibition, % at 8.35 µM | 72% of 5,600 active | AID 651739;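 active means mean replicate inhibition above about 95% and at least 55% of replicates individually reaching it, limit read from the data; inconclusive means only one of the two criteria is met; inactive means neither criterion is met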
T cruzi growth-3: Trypanosoma cruzi proliferation inhibition | inhibition, % at 2.09 µM | 21% of 5,600 active | shares compounds with T cruzi growth-1 | T. cruzi beta-gal in NIH3T3, GalScreen luminescence, 90 h;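 active means mean inhibition above about 95%, with at least 55% of replicates also reaching it, limit read from the data; inconclusive means meets just one of the two conditions; inactive means meets neither condition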;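 further: plate controls were neutral control median for no effect and positive control median for full effect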
NIH3T3 tox: NIH/3T3 (mouse) viability loss; shares compounds with T cruzi growth-1; NIH/3T3 viability, CellTiter-Glo ATP luminescence, 90 h; cytotoxicity (signal decrease), % at 8.35 µM; 14% of 5,600 active;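 active means mean signal decrease across replicates above about 35% based on untreated-well scatter, with enough replicates individually passing, limit read from the data; inconclusive means no rule stated though some were filed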;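 further: 0% = median of neutral control wells and 100% = median of positive control wells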
3T3 cytotox 2: kills mouse NIH/3T3 fibroblasts | shares compounds with T cruzi growth-1 | 56% of 5,600 active | NIH/3T3 viability, CellTiter-Glo ATP luminescence, 90 h | AID 651744 | inhibition, % at 24.9 µM;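 active means mean loss of cell viability signal at or above a set limit, and enough replicates individually reaching it; inconclusive means meets only the mean limit or only the replicate share; inactive means meets neither condition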;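 further: 0% = median of neutral control wells and 100% = median of positive control wells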
* marks the source's active call; other numbers are inactive results; ? = inconclusive; . = not tested or not shown.

SMILES	T cruzi growth-1	C diff HTS	Pf Dd2 inh	T cruzi growth-2	T cruzi growth-3	NIH3T3 tox	3T3 cytotox 2
Cc1ccc(S(=O)(=O)Nc2ccc3c(c2)CC(=O)N([C@H](C)CO)C[C@@H](C)[C@@H](CN(C)Cc2ccc4c(c2)OCO4)O3)cc1	86	-17	-9	.	.	.	.
CCNC(=O)[C@H]1[C@H](CO)[C@H]2Cn3c(ccc(-c4ccccc4F)c3=O)[C@@H]1N2CCC(F)(F)F	6	-3	0	.	.	.	.
CC(C)NC(=O)N(C)C[C@@H]1Oc2cc(Br)ccc2S(=O)(=O)N([C@H](C)CO)C[C@@H]1C	-32	21	5	.	.	.	.
C[C@H](CO)N1C[C@H](C)[C@H](CN(C)C(=O)Nc2ccc(C(F)(F)F)cc2)Oc2c(NS(=O)(=O)c3ccc(F)cc3)cccc2C1=O	36	24	-11	.	.	.	.
C[C@H](NC(=O)C[C@H]1CC[C@H]2[C@@H](COC[C@H](O)CN2Cc2ccc(C(F)(F)F)cc2)O1)c1ccccc1	78	12	-4	.	.	.	.
Cc1ccc(-c2ccc3c(c2)O[C@H](CN(C)C(=O)NC(C)C)[C@H](C)CN([C@H](C)CO)S3(=O)=O)cc1	32	-4	20	.	.	.	.
C[C@H]1CN([C@@H](C)CO)S(=O)(=O)c2ccc(C#Cc3ccccc3F)cc2O[C@H]1CN(C)CC1CCOCC1	.	2	-51	.	.	.	.
COc1ccccc1-c1ccc2c(c1)O[C@@H](CN(C)C(=O)c1ccncc1)[C@H](C)CN([C@@H](C)CO)S2(=O)=O	62	1	-8	.	.	.	.
CN(C)C(=O)c1cccc(-c2ccc([C@@H]3[C@@H](CO)N4C(=O)CN(C(=O)C5CCCC5)C[C@@H]34)cc2)c1	.	-1	-14	.	.	.	.
C[C@@H]1CN([C@@H](C)CO)C(=O)c2cc(NC(=O)Cc3ccccc3)ccc2O[C@@H]1CN(C)Cc1ccc(Cl)c(Cl)c1	105*	14	1	98*	16	28	96*
C[C@H]1CN([C@@H](C)CO)C(=O)c2cccc(NS(=O)(=O)c3ccc(Cl)cc3)c2O[C@H]1CN(C)Cc1ccc(C(=O)Nc2ccccc2N)cc1	104*	0	-89*	90	81	6	39*
Cc1ccc(-c2cnc3c(c2)C(=O)N([C@@H](C)CO)C[C@@H](C)[C@@H](CN(C)C(=O)CN(C)C)O3)cc1	.	0	3	.	.	.	.
CC(C)CC#Cc1cnc2c(c1)C(=O)N([C@@H](C)CO)C[C@H](C)[C@H](CN(C)C(=O)c1cccnc1)O2	-32	3	14	.	.	.	.
CC=Cc1ccc2n(c1=O)C[C@H]1[C@H](CO)[C@@H](C(=O)NCc3ccc(F)cc3)[C@@H]2N1CCC (mixture of isomers)	-3	19	.	.	.	.	.
CCCC(=O)Nc1ccc2c(c1)C(=O)N(C)[C@@H]1CC[C@@H](CC(=O)NCCc3ccccc3)O[C@@H]1CO2	-16	-2	8	.	.	.	.
CN(C)c1ccc2c(c1)[C@H]1C[C@@H](CC(=O)NCc3ccc(Oc4ccccc4)cc3)O[C@@H](CO)[C@H]1O2	108*	-3	-44	48	22	3	17
CO[C@@H]1CN(C)C(=O)c2ccc(NC(=O)Nc3ccccc3F)cc2OC[C@@H](C)NC[C@@H]1C	3	-1	-4	.	.	.	.
C[C@@H]1CN([C@@H](C)CO)C(=O)c2cc(-c3cccc(C#N)c3)cnc2O[C@@H]1CN(C)Cc1cccnc1	.	.	-26	.	.	.	.
COc1ccc(S(=O)(=O)N(C)C[C@@H]2OCCCC[C@H](C)Oc3ccc(NS(=O)(=O)c4cccs4)cc3C(=O)N([C@H](C)CO)C[C@H]2C)cc1	3	-2	-49	.	.	.	.
C[C@@H]1CN([C@@H](C)CO)S(=O)(=O)c2ccc(C3=CCCCC3)cc2O[C@H]1CN(C)C(=O)Cc1ccncc1	81	-2	-72	.	.	.	.
CCCN(C)C[C@H]1Oc2cc(C#C[C@H](C)O)ccc2S(=O)(=O)N([C@@H](C)CO)C[C@H]1C	2	-1	-31	.	.	.	.
C[C@H]1CN([C@@H](C)CO)C(=O)c2cc(C#Cc3cccc(F)c3)cnc2O[C@@H]1CN(C)C(=O)C1CCOCC1	68	-3	-40	.	.	.	.
C[C@H](CO)N1C[C@H](C)[C@@H](CN(C)Cc2ccc(C(F)(F)F)cc2)Oc2ccc(NC(=O)Nc3cccc4ccccc34)cc2C1=O	100*	3	11	107*	60	24	12
CO[C@@H]1CN(C)C(=O)c2cccc(C#N)c2OC[C@H]2O[C@@H](CC[C@H]2OC)CCN(C)C(=O)[C@H]1C	-55	.	-2	.	.	.	.
Cc1ccc(S(=O)(=O)Nc2ccc3c(c2)C(=O)N([C@@H](C)CO)C[C@H](C)[C@@H](CN(C)S(=O)(=O)c2ccc(C)cc2)OCCCC[C@H](C)O3)cc1	106*	.	-76	108*	85	-19	-17
SMILES	T cruzi growth-1	C diff HTS	Pf Dd2 inh	T cruzi growth-2	T cruzi growth-3	NIH3T3 tox	3T3 cytotox 2
CC(C)NC(=O)N1CCCCN2[C@@H](CO)[C@H](c3ccc(C#CC4CC4)cc3)[C@@H]2C1	?	-2	14	94	36	-11	22
Cc1ccccc1S(=O)(=O)N1CC[C@@H]2[C@@H](CO)Nc3ccc(-c4ccccc4F)cc3[C@@H]21	119*	7	-13	102*	85	39*	104*
O=C(c1cccnc1)N1C[C@H]2[C@@H](c3ccccc31)[C@H](CO)N2C(=O)Nc1ccccc1Cl	6	3	-14	.	.	.	.
CCC(=O)N(C)C[C@@H]1Oc2cc(C3=CCCCC3)ccc2S(=O)(=O)N([C@H](C)CO)C[C@@H]1C	65	.	-19	.	.	.	.
COc1ccc(S(=O)(=O)N(C)C[C@H]2OCCCC[C@@H](C)Oc3ccc(NS(=O)(=O)c4ccccc4)cc3C(=O)N([C@H](C)CO)C[C@H]2C)cc1	115*	-11	.	108*	64	7	-3
CCCNC(=O)N(C)C[C@H]1Oc2cc(C#Cc3cccc(F)c3)ccc2S(=O)(=O)N([C@H](C)CO)C[C@H]1C	125*	4	-32	106*	80	31	66*
CC(=O)N1CCCCN2[C@@H](CO)[C@@H](c3ccc(C#Cc4ccccc4F)cc3)[C@@H]2C1	60	-2	19	.	.	.	.
OC[C@H]1[C@@H](c2ccc(-c3ccccc3)cc2)[C@H]2CN(Cc3cncnc3)CCCCN21	62	-3	-5	.	.	.	.
CN1c2ccc(C#Cc3ccc(F)cc3)cc2[C@H]2[C@H](CCN2S(=O)(=O)c2ccccc2F)[C@@H]1CO	77	-6	-9	.	.	.	.
C[C@H](CO)N1C[C@H](C)[C@H](CN(C)Cc2ccccc2)OCCCC[C@H](C)Oc2ccc(NS(=O)(=O)c3ccc(F)cc3)cc2C1=O	?	13	-37	113*	78	11	92*
CO[C@H](CN(C)S(=O)(=O)c1ccccc1)[C@@H](C)CN(Cc1ccccc1Cl)[C@@H](C)CO	32	.	-30	.	.	.	.
COc1cccc(NC(=O)N2CC(=O)N3[C@H](CO)[C@H](c4ccc(C5=CCCCC5)cc4)[C@@H]3C2)c1	.	43	4	.	.	.	.
Cc1ccc(S(=O)(=O)N(C)C[C@H]2Oc3cc(Br)ccc3S(=O)(=O)N([C@H](C)CO)C[C@H]2C)cc1	67	14	-6	.	.	.	.
